Data: PubChem BioAssay AID652245 (The Scripps Research Institute Molecular Screening Center, 2013)
In all, about 1,600 compounds went through this assay and about 920 (58%) were called active. So high a share suggests a set chosen from earlier hits. A selection follows. Values without a mark were called inactive.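 How the source made its calls: active means inhibition above the primary screen's cutoff, the mean inhibition of all screened compounds plus 3 SD (cut at about 13% in these data); inactive means the rest.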

Molecular target: Galanin receptor type 3 (Homo sapiens) (UniProt O60755)
Test: GalR3 antagonist hit confirmation, cell-based, fluorescence, triplicate (AID 652245);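 further: 0% = forskolin plus galanin and 100% = forskolin alone with DMSO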
Conditions: HEK293 GalR3 CNG cAMP biosensor, membrane potential fluorescence; at 3 µM; hits give high values

Chain of Galanin receptor type 3 (Homo sapiens) (O60755 1-299 limits assumed): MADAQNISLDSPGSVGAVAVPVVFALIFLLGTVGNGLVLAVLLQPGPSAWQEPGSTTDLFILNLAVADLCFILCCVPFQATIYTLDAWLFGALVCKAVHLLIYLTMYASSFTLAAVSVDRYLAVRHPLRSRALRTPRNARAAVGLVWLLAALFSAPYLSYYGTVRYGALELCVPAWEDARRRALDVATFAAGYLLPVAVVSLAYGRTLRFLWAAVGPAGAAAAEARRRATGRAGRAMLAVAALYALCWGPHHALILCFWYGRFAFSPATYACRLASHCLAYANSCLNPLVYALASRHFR

Compound | inhibition
CCCCCCCCCCCCn1ccc(=N)cc1 | 92.6% (active)
COC(=O)C1=C(c2cc3ccccc3s2)C[C@@H]2CC[C@H]1N2C(=O)NCc1cccc2ccccc12 | -2.45%
COc1ccc(-n2c(-c3ccccc3)nc3ccccc3c2=O)cc1 | 7.55%
